Where “and” joins values, the source holds several entries; their conditions need not be identical. Equal entries are not always repeated. Screen size: about 5,500 compounds; about 2,000 (36%) were called active. Roughly 18% stayed inconclusive and do not appear here. No stated cut-off is given here; in the data, active means normalized growth mostly below about 0.91 (no sharp cut-off); inconclusive means no clear call, values can overlap the other calls; inactive means mostly above about 0.92. The list shows a part of the results. Some structures have more than one record in an assay (separate samples or runs), and their calls can disagree.
Experiment: chemical genetic growth profiling, strain panel (AID 1159580);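 further: tested at 20 µM; growth read once vehicle control cultures reached saturation at 30 °C; 1 = growth at the plate median or of vehicle wells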
Conditions: growth OD
[1] = S. cerevisiae deletion strains, locus YHR030C, strain SLT2, stronger effect = lower value
[2] = S. cerevisiae deletion strains, locus YJL095W, strain BCK1, stronger effect = lower value

Measured: normalized growth

CCC(=O)O[C@H](CC(=O)O)C[N+](C)(C)C
inactive: [1] 1.02 | S. cerevisiae deletion strains, locus YHR079C, strain IRE1, stronger effect = lower value 1.05 | [2] 1.05 | S. cerevisiae deletion strains, locus YJR066W, strain TOR1, stronger effect = lower value 0.967 | S. cerevisiae deletion strains, locus YLR113W, strain HOG1, stronger effect = lower value 1.02 | S. cerevisiae deletion strains, locus YNL183C, strain NPR1, stronger effect = lower value 0.988 | S. cerevisiae deletion strains, locus YOR231W, strain MKK1, stronger effect = lower value 1.04 | S. cerevisiae deletion strains, locus YPL256C, strain CLN2, stronger effect = lower value 1.04

CCCCCCCCCCCCCCCCCC(=O)OC(CC(=O)O)C[N+](C)(C)C (stereo unspecified)
0.976 (inactive) and 0.122 (active): S. cerevisiae deletion strains, locus YGR078C, strain PAC10, stronger effect = lower value
0.96 (inactive) and 0.778 (active): S. cerevisiae deletion strains, locus YPL241C, strain CIN2, stronger effect = lower value
inactive: S. cerevisiae deletion strains, locus YBR229C, strain ROT2, stronger effect = lower value 1.03 | S. cerevisiae deletion strains, locus YCL061C, strain MRC1 (second series), stronger effect = lower value 0.991 | S. cerevisiae deletion strains, locus YDR363W, strain ESC2, stronger effect = lower value 0.985 | S. cerevisiae deletion strains, locus YER002W, strain NOP16, stronger effect = lower value 1.01 | S. cerevisiae deletion strains, locus YJL134W, strain LCB3, stronger effect = lower value 1.01 | S. cerevisiae deletion strains, locus YJL168C, strain set2, stronger effect = lower value 0.956 | S. cerevisiae deletion strains, locus YKL068W, stronger effect = lower value 1 | S. cerevisiae deletion strains, locus YLR039C, strain RIC1, stronger effect = lower value 1.1 | S. cerevisiae deletion strains, locus YLR262C, strain YPT6, stronger effect = lower value 1.09 | S. cerevisiae deletion strains, locus YNR052C, strain pop2, stronger effect = lower value 0.961 | S. cerevisiae deletion strains, locus YOR061W, strain CKA2, stronger effect = lower value 0.949 | S. cerevisiae deletion strains, locus YOR069W, strain VPS5, stronger effect = lower value 1 | S. cerevisiae deletion strains, locus YPR141C, strain kar3, stronger effect = lower value 1.05
0.983 (inactive) and 0.182 (active): S. cerevisiae deletion strains, locus YNL322C, strain KRE1, stronger effect = lower value
1 (inactive) and 0.232 (active): S. cerevisiae deletion strains, locus YMR263W, strain SAP30, stronger effect = lower value
0.892 (inactive) and 0.209 (active): S. cerevisiae deletion strains, locus YPL055C, strain LGE1, stronger effect = lower value
active: S. cerevisiae deletion strains, locus YAL013W, strain DEP1, stronger effect = lower value 0.117 | S. cerevisiae deletion strains, locus YAL040C, strain CLN3, stronger effect = lower value 0.47 | S. cerevisiae deletion strains, locus YBR021W, strain FUR4, stronger effect = lower value 0.0953 | S. cerevisiae deletion strains, locus YCL029C, strain bik1, stronger effect = lower value 0.316 | S. cerevisiae deletion strains, locus YDL035C, strain GPR1, stronger effect = lower value 0.283 | S. cerevisiae deletion strains, locus YDL074C, strain BRE1, stronger effect = lower value 0.238 | S. cerevisiae deletion strains, locus YDL101C, strain DUN1, stronger effect = lower value 0.374 | S. cerevisiae deletion strains, locus YDL134C, strain PPH21, stronger effect = lower value 0.142 | S. cerevisiae deletion strains, locus YDL185W, strain tfp1, stronger effect = lower value 0.0578 | S. cerevisiae deletion strains, locus YDL192W, strain arf1, stronger effect = lower value 0.917 | S. cerevisiae deletion strains, locus YDR101C, strain arx1, stronger effect = lower value 0.679 | S. cerevisiae deletion strains, locus YDR150W, strain NUM1, stronger effect = lower value 0.583 | S. cerevisiae deletion strains, locus YDR162C, strain NBP2, stronger effect = lower value 0.0806 | S. cerevisiae deletion strains, locus YDR318W, strain mcm21, stronger effect = lower value 0.348 | S. cerevisiae deletion strains, locus YDR388W, stronger effect = lower value 0.0585 | S. cerevisiae deletion strains, locus YDR502C, strain sam2, stronger effect = lower value 0.619 | S. cerevisiae deletion strains, locus YEL061C, strain CIN8, stronger effect = lower value 0.44 | S. cerevisiae deletion strains, locus YER110C, stronger effect = lower value 0.156 | S. cerevisiae deletion strains, locus YER155C, strain BEM2, stronger effect = lower value 0.274 | S. cerevisiae deletion strains, locus YER167W, strain BCK2, stronger effect = lower value 0.214 | S. cerevisiae deletion strains, locus YGL078C, strain dbp3, stronger effect = lower value 0.62 | S. cerevisiae deletion strains, locus YGL086W, strain mad1, stronger effect = lower value 0.23 | S. cerevisiae deletion strains, locus YGL248W, strain PDE1, stronger effect = lower value 0.153 | S. cerevisiae deletion strains, locus YGR135W, strain pre9, stronger effect = lower value 0.185 | S. cerevisiae deletion strains, locus YGR229C, strain SMI1, stronger effect = lower value 0.797 and 0.0756 | S. cerevisiae deletion strains, locus YGR252W, strain gcn5, stronger effect = lower value 0.155 | [1] 0.109 | S. cerevisiae deletion strains, locus YHR079C, strain IRE1 (second series), stronger effect = lower value 0.585 | S. cerevisiae deletion strains, locus YHR094C, strain hxt1, stronger effect = lower value 0.608 | S. cerevisiae deletion strains, locus YHR129C, strain ARP1, stronger effect = lower value 0.637 | S. cerevisiae deletion strains, locus YHR200W, strain rpn10, stronger effect = lower value 0.871 | S. cerevisiae deletion strains, locus YIL066C, strain RNR3, stronger effect = lower value 0.0537 | S. cerevisiae deletion strains, locus YIL073C, strain SPO22, stronger effect = lower value 0.108 | S. cerevisiae deletion strains, locus YIL125W, strain kgd1, stronger effect = lower value 0.59 | S. cerevisiae deletion strains, locus YIR030C, strain dcg1, stronger effect = lower value 0.587 | [2] 0.0851 | S. cerevisiae deletion strains, locus YJL187C, strain SWE1 (second series), stronger effect = lower value 0.571 | S. cerevisiae deletion strains, locus YJR043C, strain POL32, stronger effect = lower value 0.567 | S. cerevisiae deletion strains, locus YJR075W, strain HOC1, stronger effect = lower value 0.146 | S. cerevisiae deletion strains, locus YKL009W, strain mrt4, stronger effect = lower value 0.504 | S. cerevisiae deletion strains, locus YKL085W, strain MDH1 (second series), stronger effect = lower value 0.56 | S. cerevisiae deletion strains, locus YKL085W, strain MDH1, stronger effect = lower value 0.56 | S. cerevisiae deletion strains, locus YKL190W, strain CNB1, stronger effect = lower value 0.0864 | S. cerevisiae deletion strains, locus YKR001C, strain vps1, stronger effect = lower value 0.89 | S. cerevisiae deletion strains, locus YLR058C, strain SHM2, stronger effect = lower value 0.598 | S. cerevisiae deletion strains, locus YLR102C, strain apc9, stronger effect = lower value 0.848 | S. cerevisiae deletion strains, locus YLR268W, strain sec22, stronger effect = lower value 0.168 | S. cerevisiae deletion strains, locus YLR330W, strain CHS5, stronger effect = lower value 0.0585 | S. cerevisiae deletion strains, locus YLR342W, strain FKS1 (second series), stronger effect = lower value 0.102 | S. cerevisiae deletion strains, locus YLR371W, strain rom2, stronger effect = lower value 0.9 | S. cerevisiae deletion strains, locus YLR418C, strain cdc73, stronger effect = lower value 0.101 | S. cerevisiae deletion strains, locus YML016C, strain PPZ1, stronger effect = lower value 0.229 | S. cerevisiae deletion strains, locus YML032C, strain rad52, stronger effect = lower value 0.499 | S. cerevisiae deletion strains, locus YML124C, strain tub3, stronger effect = lower value 0.88 | S. cerevisiae deletion strains, locus YMR078C, strain ctf18, stronger effect = lower value 0.392 | S. cerevisiae deletion strains, locus YMR223W, strain ubp8, stronger effect = lower value 0.406 | S. cerevisiae deletion strains, locus YNL067W, strain RPL9B, stronger effect = lower value 0.698 | S. cerevisiae deletion strains, locus YNL128W, strain TEP1, stronger effect = lower value 0.752 | S. cerevisiae deletion strains, locus YNL153C, strain GIM3, stronger effect = lower value 0.281 | S. cerevisiae deletion strains, locus YNL175C, strain NOP13, stronger effect = lower value 0.249 | S. cerevisiae deletion strains, locus YNL197C, strain WHI3, stronger effect = lower value 0.736 | S. cerevisiae deletion strains, locus YNL224C, strain SQS1, stronger effect = lower value 0.391 | S. cerevisiae deletion strains, locus YNL233W, strain BNI4, stronger effect = lower value 0.136 | S. cerevisiae deletion strains, locus YNL250W, strain rad50, stronger effect = lower value 0.69 | S. cerevisiae deletion strains, locus YNL271C, strain bni1, stronger effect = lower value 0.736 | S. cerevisiae deletion strains, locus YNL298W, strain CLA4, stronger effect = lower value 0.192 | S. cerevisiae deletion strains, locus YNL307C, strain MCK1, stronger effect = lower value 0.0704 | S. cerevisiae deletion strains, locus YOL006C, strain TOP1, stronger effect = lower value 0.101 | S. cerevisiae deletion strains, locus YOL147C, strain pex11, stronger effect = lower value 0.118 | S. cerevisiae deletion strains, locus YOR083W, strain WHI5 (second series), stronger effect = lower value 0.102 | S. cerevisiae deletion strains, locus YOR136W, strain idh2, stronger effect = lower value 0.773 | S. cerevisiae deletion strains, locus YOR144C, strain elg1, stronger effect = lower value 0.569 | S. cerevisiae deletion strains, locus YOR184W, strain ser1, stronger effect = lower value 0.0857 | S. cerevisiae deletion strains, locus YOR316C, strain cot1, stronger effect = lower value 0.582 | S. cerevisiae deletion strains, locus YPR119W, strain clb2, stronger effect = lower value 0.796 | S. cerevisiae deletion strains, locus YPR163C, strain tif3, stronger effect = lower value 0.0804 | S. cerevisiae deletion strains, locus YPR167C, strain met16, stronger effect = lower value 0.587 | S. cerevisiae deletion strains, strain wtn01, stronger effect = lower value 0.303 | S. cerevisiae strains, strain wild type, stronger effect = lower value 0.51
1.03 (inactive) and 0.297 (active): S. cerevisiae deletion strains, locus YMR307W, strain GAS1, stronger effect = lower value

From PubChem BioAssay AID1159580 (chemical genetic matrix, 2015)
